We go through 39 molecules from PubChem BioAssay AID493170 (National Center for Advancing Translational Sciences (NCATS), 2011).

SMILES strings stand for the structures. Records with an inconclusive call do not appear. Entries that show only a call come without a potency. Activity calls are given as the source filed them. The call rests on the fitted dose curve; in most records, active means well fitted inhibition curve with a large enough effect; inconclusive means small, poorly fitted or top-dose-only effect, or effect the other way; inactive means flat fitted curve, though single readings scatter.
Potency means the concentration at half of the fitted maximal effect.

The target of this assay is Ubiquitin carboxyl-terminal hydrolase 2 (Homo sapiens) (UniProt O75604). The assay can be described thus: Ub-rhodamine 110 based assay for inhibitors Ubiquitin-specific Protease USP2a. Further: nearly all actives have a fitted effect of over 50% in size. Conditions: USP2a Ub-rhodamine110 cleavage, fluorescence; series mostly up to 38.3 µM. The gist of the method: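 5 nM USP2a preincubated with compounds for 30 min at RT in 20 mM Tris-HCl pH 8.0, 2 mM CaCl2, 2 mM beta-mercaptoethanol, 0.05% CHAPS. Cleavage of 150 nM Ub-rhodamine 110 read kinetically (Ex 485/Em 531) for 7 min.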
Ubiquitin carboxyl-terminal hydrolase 2 (Homo sapiens), sequence (O75604 whole entry, looked up): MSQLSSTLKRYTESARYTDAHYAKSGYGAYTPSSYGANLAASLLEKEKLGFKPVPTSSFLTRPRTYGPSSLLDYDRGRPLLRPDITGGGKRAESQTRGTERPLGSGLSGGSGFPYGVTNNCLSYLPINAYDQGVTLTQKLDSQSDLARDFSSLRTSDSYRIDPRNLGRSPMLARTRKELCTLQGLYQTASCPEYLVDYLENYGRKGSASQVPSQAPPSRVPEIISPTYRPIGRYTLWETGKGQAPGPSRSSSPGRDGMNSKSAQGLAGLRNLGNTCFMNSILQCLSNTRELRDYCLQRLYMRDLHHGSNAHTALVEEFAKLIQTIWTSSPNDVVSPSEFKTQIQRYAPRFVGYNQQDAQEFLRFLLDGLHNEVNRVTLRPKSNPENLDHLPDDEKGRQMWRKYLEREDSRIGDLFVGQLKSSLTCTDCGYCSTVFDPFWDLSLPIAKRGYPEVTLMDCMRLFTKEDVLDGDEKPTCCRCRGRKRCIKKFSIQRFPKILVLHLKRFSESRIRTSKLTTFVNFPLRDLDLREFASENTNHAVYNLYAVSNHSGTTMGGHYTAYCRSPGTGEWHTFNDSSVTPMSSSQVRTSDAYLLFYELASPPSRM
As for `CCOC(=O)c1sc(NC(=O)Nc2ccccc2)cc1C`, the Potency entry is “inactive”.

Turning to `CCOc1ccc(CCn2c(-c3ccco3)nc3ccccc3c2=O)cc1OCC`, the Potency entry was “inactive”. The same measure for `Cc1cnc(N)c2c(=O)oc3ccccc3c12`: “inactive”; for `CCOC(=O)Nc1ccc(S(=O)(=O)Nc2cc(C)nc(C)n2)cc1`: “inactive”.

Regarding `CCOc1ccccc1C(=O)NC1CC2CCCC(C1)N2C1CC1` (centres undefined), the Potency result was “inactive”. The same measure for `Cc1ccc([C@H]2C(C(=O)O)=CC[C@@H](c3ccc(Cl)cc3)N2S(=O)(=O)c2ccc(C)cc2)cc1`: 11.2 µM (active); for `Cc1ccc(S(=O)(=O)N2[C@@H](c3ccc(C(C)(C)C)cc3)C(C(=O)O)=CC[C@H]2c2ccc(Cl)c(Cl)c2)cc1`: 10 µM (active); for `CCOC(=O)c1c(C)n(-c2ccc(C)cc2)c2ccc(OCC(O)CN3CCN(C)CC3)cc12` (centres undefined): “inactive”. For `Cc1csc(NC(=O)CCn2c(=O)sc3ccccc32)n1`, the Potency result was “inactive”.

As for `CC1CC(C)CN(C(=O)CSc2nnc(-c3ccc(Cl)cc3)o2)C1` (centres undefined), the Potency entry is “inactive”. In the case of `Cc1n[nH]c(C)c1S(=O)(=O)N1CCCC(C(=O)NC2CCCc3ccccc32)C1` (centres undefined), the Potency result was “inactive”. Then `C=C1c2cccc(O)c2C(=O)C2C(=O)[C@]3(O)C(=O)C(C(N)=O)C(=O)[C@@H](N(C)C)[C@@H]3[C@@H](O)[C@H]12` (some centres undefined), with 8.91 µM (active); and `CC(C)OCCCNC(=O)c1c(N)n(/N=C/c2ccccn2)c2nc3ccccc3nc12`, with “inactive”; and `C=CC[C@H](CC(=O)N(CCO)Cc1ccccc1)C(=O)N[C@H](C)COC(=O)[C@@H](CC=C)CC(=O)OC(C)(C)C`, with “inactive”. For `O=C1CCCc2nc(N3CCN(c4ccccc4)CC3)ncc21`, the Potency result is “inactive”.

For `Cc1ccc(C(=O)N/C(=C/c2cccs2)C(=O)NCc2ccco2)cc1`, the Potency result was “inactive”. Take `COc1cccc(NC(=O)CSc2nncn2-c2ccccn2)c1`: the Potency result is “inactive”. In the case of `CC(C)CC(c1nnnn1CC1CCCO1)N1CCN(c2nc3ccccc3s2)CC1` (centres undefined), the Potency result is “inactive”. The same measure for `O=C(NC1CCCCC1)C(c1ccco1)N(C(=O)c1csnn1)c1cccc(F)c1` (centres undefined): “inactive”; for `COCc1cc(C)nc(SCC[N+](C)(C)CC(=O)Nc2cccc(C(F)(F)F)c2)c1C#N`: “inactive”; for `Cc1ccc(C(=O)NCCNS(=O)(=O)c2ccccc2)cc1`: “inactive”.

Take `COc1ccc(CCn2c(O)cc3nn(-c4nc5ccccc5s4)c(=O)c-3c2C)cc1`: the Potency is 5.62 µM (active). For `CC(=O)COc1ccc2c(-c3ccccc3)cc(=O)oc2c1`, the Potency entry is “inactive”. As for `Cc1ccc(NC(=O)CN2C(=O)N/C(=C/c3ccco3)C2=O)cc1`, the Potency was 3.98 µM (active). The same measure for `O=S(=O)(NC1CCSc2ccccc21)c1ccccc1` (centres undefined): “inactive”; for `CS(=O)(=O)c1nc(-c2ccc(Br)cc2)cc(-c2ccccc2)c1C#N`: “inactive”.

As for `COC(=O)CCC(=O)Nc1sc2c(c1C#N)CCCC2`, the Potency entry is “inactive”. Then `COc1ccc(NC(=O)CSc2nc3sc(C)cc3c(=O)n2C)c(OC)c1`, with “inactive”. For `COc1ccc(/C=N/NC(=O)c2nn(-c3ccccc3)c(=O)c3c(N)scc23)cc1`, the Potency was 10 µM (active). Consider `O=C(CSc1nc2ccccc2c(=O)n1CC1CCCO1)NCc1ccccc1` (centres undefined), for which the Potency entry is “inactive”. `O=C(c1ccccc1)N1CCN(C(=O)N2CCCCC2)CC1`: the Potency entry is “inactive”.

Turning to `C#CCOCCOCCOCCNc1nc(N2CCN(C(=O)CCCCCCCCCCNC(=O)Cn3cc(CCCCCN)nn3)CC2)nc(N2CCN(C(=O)CCCCCCCCCCNC(=O)Cn3cc(CCCCCN)nn3)CC2)n1`, the Potency result was “inactive”. In the case of `Cc1ccc(C(=O)O/N=C/c2c(C(F)(F)F)nn(C)c2Sc2ccc(Cl)cc2)cc1`, the Potency result was “inactive”. Then `O=C(O)c1cccc(-n2cccc2/C=C2/NC(=O)N(c3ccc(Cl)cc3)C2=O)c1`, with 4.47 µM (active); and `O=C(NCc1ccccc1)C1CCC1`, with “inactive”; and `CCCc1cc(=O)oc2cc(C)c(CN3CCCC3)c(O)c12`, with 10 µM (active). Then `Cc1ccc(NC(=O)Cn2nc(C)c3ccccc3c2=O)cc1F`, with “inactive”; and `COC(=O)CSc1nnc(NC(=O)C2CC(=O)N(c3ccc(F)cc3)C2)s1` (centres undefined), with 11.2 µM (active). In the case of `N#Cc1cccc(C(=O)N(CCc2ccccc2)Cc2cccs2)c1`, the Potency result was “inactive”.
